Screens deposited in PubChem BioAssay by National Center for Advancing Translational Sciences (NCATS).
FMDV inh: foot and mouth disease virus antiviral activity; 410,000 tested, 1.2% active; Potency, µM (titrated, usually from 57.9 µM), inactives show at the highest dose activity change, negative = inhibition, usual class: inhibitors; FMDV antiviral cell-based qHTS; calls by dose curve; tested in HEK293T cells; further: read-out not given here; nearly all actives have a fitted effect of over 45% in size
Tb PYK inh: inhibitors of Trypanosoma brucei pyruvate kinase | Q57TT1 | TbPYK enzyme, Kinase-Glo Plus ATP luminescence, 45 min | Potency, µM (highest dose often 76.8 µM), for the others: at the top dose activity, negative = inhibition, most hits filed as inhibitors | 410,000 tested, 0.12% active | AID 624173; further: nearly all actives have a fitted effect of over 50% in size
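Screened from lowest to highest concentration, compounds were pinned into TbPYK/substrate mixtures, and ADP (130 uM final) was added. Plates sat at room temperature for 45 min prior to Kinase-Glo Plus detection by luminescence.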
RE007 growth inh: less growth of the S. pombe RE007 Vpr strain; S. pombe RE007 Vpr strain, BacTiter-Glo ATP luminescence, 24 h; Potency, µM (doses to about 92.2 µM), without a hit: top-dose activity change, negative = less growth, hits mostly inhibitors; 360,000 tested, 0.21% active; AID 651644; active means well fitted falling curve with a large enough effect; inconclusive means small, poorly fitted or top-dose-only effect; inactive means no such curve, though single readings can be large or run the other way; further: nearly all actives have a fitted effect of over 50% in size
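Fission yeast strain RE007, carrying one chromosomally integrated HIV-1 vpr copy, was seeded at OD 0.01 in PMG+AL medium with 23 nL pinned compound. After 24 h at 30 °C and 99% humidity, viability was read by BacTiter-Glo luminescence.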
Sm TGR inh: blocks Schistosoma mansoni thioredoxin glutathione reductase. 360,000 tested, 3% active. purified TGR, DTNB reduction, TNB absorbance 405 nm. Potency, µM (highest dose often 114 µM), without a hit: top-dose activity change, negative = inhibition, hits mostly inhibitors; further: nearly all actives have a fitted effect of over 60% in size
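TGR 20 nM + NADPH 100 uM (dispensed conc.), cpd preinc 15 min RT; start with NADPH (500 uM addition) then DTNB (15 mM addition). Kinetic TNB absorbance, 405 nm filter. Four-parameter Hill fit across titration.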
The depositor's hits bear a star; ? = inconclusive; nt = no result shown; [ ] = remark or other dose. A selection: hits, their analogues and other compounds. The true share with any hit is near 3.7%. Unless noted, the call rests on the fitted dose curve; in most records, active means well fitted curve in the direction sought with a large enough effect; inconclusive means small, poorly fitted or top-dose-only effect, or another doubt; inactive means no such curve, though single readings can be large; an effect the other way counts as inactive or inconclusive. On the % scale 0 is the no-effect control and ±100 the full control effect; potency means the concentration at half of the fitted maximal effect.

SMILES	FMDV inh	Tb PYK inh	RE007 growth inh	Sm TGR inh
O=c1c2ccccc2sn1-c1nccs1	20.8%	5.62µM*	0.3%	8.6%
CCOc1ccccc1NC(=O)Cn1c(=O)n(CCCC(=O)NCCc2ccc(C)cc2)c(=O)c2ccccc21	-17.1%	0.9%	nt	10.4%
CC(CNc1ccccc1O)C(=O)O (stereo not drawn)	-15.7%	-4.0%	14.3%	50.1µM*
Cc1csc(NC(=O)Cc2ccc(Br)cc2)n1	9.5%	-4.0%	4.4%	23.5%
S=c1[nH]nc(-c2n[nH]c3c2CCC3)n1/N=C/C=C/c1ccco1	-20.7%	-31.2%	-10.1%	11.2µM*
C[C@@H]1CCN(C(=O)CC#N)C[C@@H]1N(C)c1ncnc2[nH]ccc12	nt	0.3%	nt	nt
CCCCOc1ccc(C(=O)N2CCCCC2CCN2CCOCC2)cc1 (stereo not drawn)	-6.8%	-1.9%	nt	0.0%
CCOC(=O)COc1ccc(Br)cc1/C=C/c1[nH]c(=O)[nH]c(=O)c1[N+](=O)[O-]	28.2µM*	2.8%	-12.4%	?
CCOC(=O)c1c(NC(=O)/C=C/c2ccc(OCC)c(OC)c2)sc2c1CCC2	-10.3%	5.0%	nt	13.7%
OCCN1CCN(CCCN2c3ccccc3Sc3ccc(C(F)(F)F)cc32)CC1	?	7.0%	2.1%	1.8%
Cc1nc2ccc(S(=O)(=O)N(CC(=O)Nc3cccc(F)c3)Cc3ccccc3)cc2s1	-20.8%	-3.4%	nt	18.4%
Cc1c(C#N)c(NC(=O)CCl)n(Cc2ccccc2)c1C	11.2µM*	0.7%	-2.6%	3.16µM*
CCOC(=O)c1ccc(NC(=O)CCc2nc(-c3ccccc3Cl)no2)cc1	-8.6%	-2.4%	21.9%	9.3%
COc1ccc(C2=CC(c3ccco3)n3ncnc3N2)cc1 (stereo not drawn)	-10.1%	-17.3%	-16.7%	10µM*
CC(C)c1ccc(CNc2nc(-c3ccco3)nn2C(=O)c2ccc([N+](=O)[O-])cc2)cc1	21.0%	-1.4%	nt	-4.9%
CCOC(=O)c1[nH]c2c(c1Cc1ccccc1)C(=O)CC(c1ccc(OC)cc1)C2 (stereo not drawn)	12.1%	-3.2%	nt	4.3%
N/C(=N/OC(=O)c1cccc([N+](=O)[O-])c1)c1cccc([N+](=O)[O-])c1	30.9%	-3.4%	-5.0%	nt
O=C(/C=C/c1ccco1)NC1=NCCS1	-0.2%	-5.8%	-0.6%	44.7µM*
CN(C1CCCCC1)S(=O)(=O)c1ccc2c(c1)c(=O)c(C(=O)NCCc1ccc(Cl)cc1)cn2C	10.9%	11.4%	nt	-3.0%
O=C(/C=C/c1ccco1)Nc1cccc(NC(=O)/C=C/c2ccco2)n1	19.0%	-7.0%	1.1%	-35.7%
Cc1occc1C(=O)Nc1cccc(-c2nc(CNC(=O)c3ccc(N4CCCCC4)cc3)c(C)o2)c1	19.9%	nt	nt	nt
Cc1ccc(-c2cc(C(F)F)nc(NCC3CCCO3)n2)cc1 (stereo not drawn)	5.9%	-15.9%	20µM*	-6.1%
COc1ccc(-c2[nH]c3ccccc3c2SCCNC(=O)c2cc(OC)c(OC)c(OC)c2)cc1	0.0%	1.4%	nt	7.5%
COCCn1c(C)cc(O)c(C(c2ccccc2)N2CCN(c3ccccc3)CC2)c1=O (stereo not drawn)	-23.5%	-4.8%	nt	4.47µM*
COc1ccccc1Cn1c(=S)[nH]c2cc(C(=O)NCC3CCCO3)ccc2c1=O (stereo not drawn)	25.1µM*	-5.4%	-16.4%	7.1%
SMILES	FMDV inh	Tb PYK inh	RE007 growth inh	Sm TGR inh
O=c1ccc(-c2ccc(S(=O)(=O)Nc3ccccc3Cl)o2)n[nH]1	4.1%	-3.0%	0.1%	39.8µM*
COc1ccc(C(C)=O)cc1COC(=O)CCNS(=O)(=O)c1ccc(C(C)=O)cc1	-24.2%	-13.0%	10.4%	10µM*
Cc1ccc2c(c1)c1c3n2CCN(C(=O)c2cccc(C(F)(F)F)c2)C3CCC1 (stereo not drawn)	-24.9%	4.1%	nt	-1.8%
O=C(C1CCC(Cn2c(=S)[nH]c3ccccc3c2=O)CC1)N1CCN(c2ccccc2)CC1 (stereo not drawn)	-16.1%	-9.1%	-14.4%	nt
N#C/C(=C/c1ccc(F)cc1)S(=O)(=O)c1ccccc1	11.1%	-2.2%	1.6%	-4.3%
CCN(CC)C(=O)c1ccc(CS(=O)(=O)c2ccc(Br)cc2)cc1	-22.1%	-4.9%	-0.8%	4.6%
COc1ccc(OC)c(CN2CCOc3ccc(CN4CCC(O)(c5cccnc5)CC4)cc3C2)c1	0.1%	nt	nt	nt
COc1ccccc1NC(=O)CSc1ccc(-c2cccs2)nn1	?	2.1%	-8.3%	13.1%
COc1ccc(Nc2ncnc3sccc23)cc1OC	24.7%	20.0%	-20.6%	-4.1%
CP(=O)(Nc1cc(Cl)ccc1Cl)c1nc2c(s1)CCCC2 (stereo not drawn)	-2.6%	-11.5%	18.8%	8.91µM*
C/C(=N\Nc1ccc(S(N)(=O)=O)cc1[N+](=O)[O-])c1ccco1	-2.7%	-0.5%	4.3%	39.8µM*
COCCn1c(=O)c(-c2cn(C)c3ccccc23)nc2cnc(N3CCNCC3)nc21	-13.4%	nt	nt	nt
Cc1ccccc1NC(=O)Cc1nc(COC(=O)c2ccc(NC(N)=O)cc2)cs1	-3.7%	7.4%	8.0%	nt
Nc1c(N(CCO)C(=O)/C=C/c2ccco2)c(=O)[nH]c(=O)n1Cc1ccccc1	-4.3%	-5.0%	0.2%	50.1µM*
CNC[C@H](O)c1ccc(O)c(O)c1	-4.1%	-1.2%	0.9%[18.4 µM]	14.1µM*
Cc1ccc(C2=CC(c3ccc(C)cc3)n3ncnc3N2)cc1 (stereo not drawn)	8.3%	-11.7%	-24.3%	nt
O=C(O)Cc1sc(-c2cccnc2)nc1-c1ccc(Br)cc1	4.9%	1.7%	-6.4%	22.4µM*
CCSc1nnc(NC(=O)/C=C/c2ccco2)s1	34.2%	-1.1%	-3.1%	22.4µM*
O=C1CC(SCCc2nc3ccccc3[nH]2)C(=O)N1c1ccc(F)c(Cl)c1 (stereo not drawn)	-6.4%	-1.4%	28.2µM*	nt
CCc1cc2c(=O)[nH]c(-c3ccccn3)nc2s1	?	0.5%	31.6µM*	-6.9%
C=CCc1ccccc1OCC(O)CN1CCN(CCN2C(=O)c3cccc4cccc(c34)C2=O)CC1 (stereo not drawn)	28.2µM*	2.0%	10.3%	-1.0%
NS(=O)(=O)c1ccc(N=Nc2c(O)[nH]c(=S)[nH]c2=O)cc1	-1.5%	-10.7%	11.6%	-7.4%
COCc1c(C(=O)Nc2ccc3nc(N4CCOCC4)sc3c2)oc2ccccc12	25.1µM*	4.0%	-17.7%	-12.2%
Cc1ccc(S(=O)(=O)N(C)c2ccc(C(=O)Nc3cccc(C)n3)cc2)cc1	25.1µM*	-2.2%	0.4%	-4.3%
COc1cc(=O)n2c(c1C(=O)NC(C)c1ccco1)CCN(C(=O)c1ccccc1SC)CC2 (stereo not drawn)	23.1%	nt	nt	nt
O=C(O)CCc1ccc(-c2cccs2)n1CC(=O)Nc1ccccc1C(F)(F)F	-4.2%	3.0%	-12.7%	?
COc1cc(/C=C(\C#N)C(N)=O)ccc1OS(=O)(=O)c1ccc(C)cc1	-22.8%	-10.7%	6.5%	0.9%
COc1ccc(CCNc2nc(C)nc3c2oc2ccccc23)cc1OC	17.8µM*	6.1%	-6.5%	0.8%
